The term remaining activity denotes the signal under treatment as a percentage of the control signal. As a reminder, the AC50 is the midpoint of the concentration-response curve, whichever way the signal moves.

Inconclusive results are not listed. Activity calls are given as the source filed them. Unless noted, no cut-off is given here; in the data, nearly all actives have AC50 up to about 37 µM.

The subject of one assay is Aerobactin synthetase IucA (Klebsiella pneumoniae). Briefly: IucA aerobactin synthetase inhibitors, biochemical, Tocris library, absorbance (AID 1345561; call rule not given here;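 note: 100% = enzyme without compound and 0% = no enzyme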). As to conditions: purified IucA enzyme assay, absorbance (OD) read-out; active compounds read low;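 tested at 8 µM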.
In the case of `CC12CC3CC(C)(C1)CC(N)(C3)C2`, the remaining activity was 87.5% (inactive).
Still for that read-out and setting: the figure for `CC1=NS(=O)(=O)c2cc(Cl)ccc2N1` is 104% (inactive); for `CN=C(NC#N)NCCSCc1nc[nH]c1C` it is 118% (inactive); for `CC1=C(/C=C/C(C)=C/C=C/C(C)=C/C(=O)O)C(C)(C)CCC1` it is 104% (inactive).
The same measure, in the same setting: the figure for `CCOC(=O)C1=C(C)NC(C)=C(C(=O)OC)C1c1cccc([N+](=O)[O-])c1` (configuration not stated) is 111% (inactive).
On the same count and under the same terms, in the case of `COc1ccccc1OCCNCC(O)COc1cccc2[nH]c3ccccc3c12` (configuration not stated) it was 112% (inactive); in that of `O=C(O)CCCc1ccccc1`, 106% (inactive).
For the compound `CCN(Cc1ccncc1)C(=O)C(CO)c1ccccc1` (configuration not stated), the remaining activity is 104% (inactive).
Take `COc1ccc(Cl)cc1C(=O)NCCc1ccc(S(=O)(=O)NC(=O)NC2CCCCC2)cc1`: the remaining activity was 104% (inactive).
In the case of `CC1(C)O[C@@H]2[C@@H](CO[C@@]3(COS(N)(=O)=O)OC(C)(C)O[C@@H]23)O1`, the remaining activity is 121% (inactive).
Still for that read-out and setting: in the case of `COCCOC(=O)C1=C(C)NC(C)=C(C(=O)OC(C)C)C1c1cccc([N+](=O)[O-])c1` (configuration not stated) it was 102% (inactive).

Tested on in the next assay: not listed separately
Briefly: growth inhibition of DIPG glioma cells, dose response, cell-based, SU-DIPG-XVII, MIPE5.0, CellTiter-Glo, qHTS (AID 1347060; cut-off not given, nearly all actives have AC50 up to about 26 µM;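 for AC50: cells exposed to compound for 48 hours before viability readout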). As to conditions: SU-DIPG-XVII viability, CellTiter-Glo ATP luminescence. (In general: In ATP-based viability assays light output follows the ATP content of the culture.)
`CC(=O)OCC(CCn1cnc2cnc(N)nc21)COC(C)=O`: the result was inactive.
In the case of `S=c1nc[nH]c2nc[nH]c12`, the concentration at half-maximal activity (AC50) is 1.18 µM (active).
The same measure, in the same setting: in the case of `Oc1c(Cl)cc(Cl)c2cccnc12` it was 16.6 µM (active).
Consider `OC(Cn1cncn1)(Cn1cncn1)c1ccc(F)cc1F`, for which the compound was called inactive.
The same measure, in the same setting: in the case of `NCCc1ccc(O)c(O)c1` it was “inactive”.
Still for that read-out and setting: in the case of `COc1c(N2CCNC(C)C2)c(F)cc2c(=O)c(C(=O)O)cn(C3CC3)c12` (configuration not stated) it was “inactive”; in that of `CC1COc2c(N3CCN(C)CC3)c(F)cc3c(=O)c(C(=O)O)cn1c23` (configuration not stated), “inactive”.
Turning to `O=C(C1CCCCC1)N1CC(=O)N2CCc3ccccc3C2C1` (configuration not stated), the AC50 is 26.3 µM (active).
With `CCc1cc(C(N)=S)ccn1`, the compound was classed as inactive.
`CCCCNc1cc(C(=O)O)cc(S(N)(=O)=O)c1Oc1ccccc1`: the outcome was inactive.
Still for that read-out and setting: in the case of `O=c1[nH]cnc2[nH]ncc12` it was “inactive”.
`O=C1c2c(O)ccc(O)c2C(=O)c2c(NCCNCCO)ccc(NCCNCCO)c21`: the AC50 is 0.417 µM (active).
On to `O=C(O)c1cc(=O)c2c(OCC(O)COc3cccc4oc(C(=O)O)cc(=O)c34)cccc2o1`, for which the compound was called inactive.
Same read-out and setting: in the case of `CC(C)C(=O)Nc1ccc([N+](=O)[O-])c(C(F)(F)F)c1` it was “inactive”; in that of `CC(COc1ccccc1)N(CCCl)Cc1ccccc1` (configuration not stated), “inactive”; in that of `CCCc1nc2c(C)cc(-c3nc4ccccc4n3C)cc2n1Cc1ccc(-c2ccccc2C(=O)O)cc1`, “inactive”.
On the same count and under the same terms, the entry for `CC(=O)CC(c1ccccc1)c1c(O)c2ccccc2oc1=O` (configuration not stated) is “inactive”.
Still for that read-out and setting: in the case of `NS(=O)(=O)c1cc2c(cc1Cl)NCNS2(=O)=O` it was “inactive”; in that of `CS(=O)(=O)OCCCCOS(C)(=O)=O`, “inactive”; in that of `NNCCc1ccccc1`, “inactive”.
With `CC1Cc2ccccc2N1NC(=O)c1ccc(Cl)c(S(N)(=O)=O)c1` (configuration not stated), the call was inactive.
For `CC(C)Cc1ccc(C(C)C(=O)O)cc1` (configuration not stated), the result was inactive.
In the case of `N[C@@H]1CONC1=O`, the outcome was inactive.
As for `CCCc1cc(=O)[nH]c(=S)[nH]1`, the outcome was inactive.
Still for that read-out and setting: in the case of `O=C(O)c1cccnc1` it was “inactive”.
As to `CC(C[N+](C)(C)C)OC(N)=O` (configuration not stated), the call was inactive.
Same read-out and setting: the entry for `N[C@@H](Cc1cc(I)c(Oc2cc(I)c(O)c(I)c2)c(I)c1)C(=O)O` is “inactive”.
Still for that read-out and setting: the entry for `NNC(=O)c1ccncc1` is “inactive”.

Tested on in the next assay: not listed separately
Briefly: growth inhibition of DIPG glioma cells, dose response, cell-based, SU-DIPG-XIII, MIPE4.0, CellTiter-Glo, qHTS (AID 1347061).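 Note: cells exposed to compound for 48 hours before readout.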 To be noted: SU-DIPG-XIII viability, CellTiter-Glo ATP luminescence.
Take `CC(=O)OCC(CCn1cnc2cnc(N)nc21)COC(C)=O`: the compound was classed as inactive.
Same read-out and setting: the entry for `S=c1nc[nH]c2nc[nH]c12` is “inactive”.
Take `Oc1c(Cl)cc(Cl)c2cccnc12`: the half-maximal activity concentration (AC50) was 18.7 µM (active).
On to `OC(Cn1cncn1)(Cn1cncn1)c1ccc(F)cc1F`, for which the outcome was inactive.
Still for that read-out and setting: in the case of `NCCc1ccc(O)c(O)c1` it was “inactive”; in that of `COc1c(N2CCNC(C)C2)c(F)cc2c(=O)c(C(=O)O)cn(C3CC3)c12` (configuration not stated), “inactive”.
The same measure, in the same setting: in the case of `CC1COc2c(N3CCN(C)CC3)c(F)cc3c(=O)c(C(=O)O)cn1c23` (configuration not stated) it was “inactive”.
Regarding `O=C(C1CCCCC1)N1CC(=O)N2CCc3ccccc3C2C1` (configuration not stated), the compound was called inactive.
Consider `CCc1cc(C(N)=S)ccn1`, for which the result was inactive.
On the same count and under the same terms, the entry for `CCCCNc1cc(C(=O)O)cc(S(N)(=O)=O)c1Oc1ccccc1` is “inactive”; for `O=c1[nH]cnc2[nH]ncc12` it is “inactive”.
Regarding `O=C1c2c(O)ccc(O)c2C(=O)c2c(NCCNCCO)ccc(NCCNCCO)c21`, the AC50 is 18.7 µM (active).
`O=C(O)c1cc(=O)c2c(OCC(O)COc3cccc4oc(C(=O)O)cc(=O)c34)cccc2o1`: the outcome was inactive.
Same read-out and setting: in the case of `CC(C)C(=O)Nc1ccc([N+](=O)[O-])c(C(F)(F)F)c1` it was “inactive”.
The same measure, in the same setting: in the case of `CC(COc1ccccc1)N(CCCl)Cc1ccccc1` (configuration not stated) it was “inactive”; in that of `CCCc1nc2c(C)cc(-c3nc4ccccc4n3C)cc2n1Cc1ccc(-c2ccccc2C(=O)O)cc1`, “inactive”; in that of `CC(=O)CC(c1ccccc1)c1c(O)c2ccccc2oc1=O` (configuration not stated), “inactive”.
Same read-out and setting: in the case of `NS(=O)(=O)c1cc2c(cc1Cl)NCNS2(=O)=O` it was “inactive”; in that of `CS(=O)(=O)OCCCCOS(C)(=O)=O`, “inactive”.
In the case of `NNCCc1ccccc1`, the AC50 is 9.35 µM (active).
Turning to `CC1Cc2ccccc2N1NC(=O)c1ccc(Cl)c(S(N)(=O)=O)c1` (configuration not stated), the outcome was inactive.
Take `CC(C)Cc1ccc(C(C)C(=O)O)cc1` (configuration not stated): the compound was called inactive.
With `N[C@@H]1CONC1=O`, the compound was called inactive.
Same read-out and setting: the entry for `CCCc1cc(=O)[nH]c(=S)[nH]1` is “inactive”; for `O=C(O)c1cccnc1` it is “inactive”; for `CC(C[N+](C)(C)C)OC(N)=O` (configuration not stated) it is “inactive”.
For the compound `N[C@@H](Cc1cc(I)c(Oc2cc(I)c(O)c(I)c2)c(I)c1)C(=O)O`, the compound was classed as inactive.
On the same count and under the same terms, in the case of `NNC(=O)c1ccncc1` it was “inactive”.

These data come from PubChem BioAssay.
